These results are taken from PubChem BioAssay (Tox21).

Unmarked numbers belong to inactive results. Where a call stands in place of a potency, no number is given. Activity calls are given as the source filed them. Calls follow the shape of the full dose curve.

Muscarinic acetylcholine receptor M1 (Homo sapiens), sequence (P11229 whole entry, looked up): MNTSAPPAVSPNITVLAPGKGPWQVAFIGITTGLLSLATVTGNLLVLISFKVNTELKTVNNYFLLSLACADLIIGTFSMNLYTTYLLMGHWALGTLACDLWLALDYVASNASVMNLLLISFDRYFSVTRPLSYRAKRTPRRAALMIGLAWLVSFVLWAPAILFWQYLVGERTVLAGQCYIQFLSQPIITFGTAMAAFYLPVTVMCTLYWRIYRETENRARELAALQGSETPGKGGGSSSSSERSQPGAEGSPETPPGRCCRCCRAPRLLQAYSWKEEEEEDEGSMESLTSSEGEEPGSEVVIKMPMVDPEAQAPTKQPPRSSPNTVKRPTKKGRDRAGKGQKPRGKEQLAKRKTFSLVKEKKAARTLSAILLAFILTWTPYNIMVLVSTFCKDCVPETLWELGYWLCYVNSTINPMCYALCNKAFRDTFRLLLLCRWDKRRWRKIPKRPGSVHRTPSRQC

The assay deals with Muscarinic acetylcholine receptor M1 (Homo sapiens) (UniProt P11229). Description: Cholinergic receptor muscarinic 1 (CHRM1) small molecule agonists, cell-based qHTS assay (AID 1963589). Also: nearly all actives have a fitted effect of over 35% in size. As to conditions: CHRM1-CHO cells, agonist mode, calcium flux fluorescence; series mostly up to 76.8 µM; activation: at the top concentration. The source says:
National Center for Advancing Translational Sciences [NCATS]
Division of Preclinical Innovation [DPI]
U.S. Environmental Protection Agency [EPA]
National Institutes of Environmental Health Sciences [NIEHS]
National Toxicology Program [NTP]
U.S. Food and Drug Administration [FDA]
The CHRM1 is a muscarinic receptor. This receptor plays a crucial role in learning and memory processes and has long been identified as a promising therapeutic target for the improvement of cognitive decline in Alzheimer's disease (AD). The CHRM1-CHO cell line stably expressing human muscarinic acetylcholine receptor M1 (CHRM1) can be used for screening agonists and antagonists of interactions between CHRM1 and its ligands. The CHRM1-CHO Calcium Flux Assay is a homogeneous fluorescence-based assay for detecting the intracellular calcium level using FDSS kinetic plate reader system.
CHRM1-CHO cells were dispensed at 1000 cells/3uL/well in 1536-well black-clear bottom plates using a Multidrop Dispenser. After the assay plates were incubated at a 37 C/5% CO2 incubator for 18 h, 3 uL of Dye Loading Buffer was transferred to the assay plate by a Flying Reagent Dispenser. The assay plates were incubated at 37 C for 1h. For agonist mode, 23 nL of compounds dissolved in DMSO, positive controls or DMSO only was transferred to the assay plate by a pin tool. […] Each test compound was measured at 15 concentrations in three independent runs.
A general note: qHTS replaces the single test concentration by a dilution series.
As to `CCCCCCCCCl`, the Potency entry is “inactive”. Consider `O=C(O)C1C2CCC(O2)C1C(=O)O` (stereo not given), for which the Potency entry is “inactive”. As for `O=Cc1cccc(Oc2ccccc2)c1`, the “activation” value was 1.6%. As for `CCC[N+]1(C)CCCCC1`, the Potency result is “inactive”.

For `O=S(=O)(Oc1ccc(Cl)cc1)c1ccc(Cl)cc1`, the Potency result was “inactive”.

For the compound `O=C(CBr)c1ccc(O)cc1`, the “activation” value is 2.62%. Still for that read-out and setting: with `C/C=C/CC#N` the figure was -0.0185%.

Consider `CN(C)[C@@H]1C(=O)C(C(N)=O)=C(O)[C@@]2(O)C(=O)C3=C(O)c4c(O)cccc4[C@@](C)(O)[C@H]3[C@H](O)[C@@H]12`, for which the Potency entry was “inactive”.

Take `CC(=O)C(Cl)Cl`: the “activation” value was 0.127%. For `Cn1cc[n+](C)c1` (tested in a mixture with another compound), the “activation” value was 0.032%. `CCCCCCCCCCn1cc[n+](C)c1`: the Potency entry is “inactive”.

Regarding `Nc1ccccc1C(=O)O`, the Potency entry was “inactive”.

Take `COc1cccc(C=O)c1`: the “activation” value is 0.088%. On to `C=CC(=O)OCC(CC)(COC(=O)C=C)COC(=O)C=C`, for which the Potency result is “inactive”.

Turning to `CN(C)C(=O)Nc1cccc(C(F)(F)F)c1`, the Potency result is “inactive”. The same measure, in the same setting: with `c1ccc2c(c1)CCCC2` the entry was “inactive”. For `CN=C=O`, the “activation” value is -0.257%. `CCCC[n+]1ccccc1C`: the Potency entry is “inactive”. In the case of `N#Cc1nn(-c2c(Cl)cc(C(F)(F)F)cc2Cl)c(N)c1S(=O)C(F)(F)F` (stereo not given), the Potency result is “inactive”. The same measure, in the same setting: with `Clc1ccccc1-c1nnc(-c2ccccc2Cl)nn1` the entry was “inactive”. For the compound `C[C@H]1O[C@H](OC2[C@@H](O)[C@@H](O)C(O)[C@H](O)[C@H]2O)[C@@H](N)C[C@@H]1N=C(N)C(=O)O` (stereo not given in full), the “activation” value is -0.0805%. With `C=CCc1ccccc1O`, the “activation” value is -1.2%.

On to `COS(=O)(=O)OC`, for which the Potency entry is “inactive”. As to `CCOP(=S)(OCC)Oc1nc(Cl)c(Cl)cc1Cl`, the Potency result was “inactive”. On to `CCCCOCCOC(C)=O`, for which the Potency entry is “inactive”. For `O=C(O)CF`, the Potency result is “inactive”. On to `C1CCC(NC2CCCCC2)CC1`, for which the Potency result was “inactive”. Take `CSc1nc(NC(C)C)nc(NC(C)C)n1`: the Potency result is “inactive”. On to `CCCC1COC(Cn2cncn2)(c2ccc(Cl)cc2Cl)O1` (stereo not given), for which the Potency entry is “inactive”. For `CC[n+]1ccccc1`, the Potency result is “inactive”.

Consider `Cc1ccc(N)cc1N`, for which the Potency result is “inactive”. `CNC(=O)NC(O)C(Cl)(Cl)Cl` (stereo not given): the “activation” value is 0.0746% [at 35.3 µM]. As for `Nc1ccccc1`, the Potency result is “inactive”. Turning to `OCCSCSCCO`, the “activation” value is 0.198%.

For `COP(=S)(OC)Oc1ccc([N+](=O)[O-])cc1`, the Potency result is “inactive”. As for `COP(=S)(OC)Oc1ccc(S(=O)(=O)N(C)C)cc1`, the Potency entry is “inactive”.

`CCOP(=S)(OCC)Oc1ccc([N+](=O)[O-])cc1`: the Potency result was “inactive”.

As for `CCNc1nc(Cl)nc(NC(C)C)n1`, the Potency entry was “inactive”. `CN1CCC(N(Cc2ccccc2)c2ccccc2)CC1`: the “activation” value was -0.0128% [at 35.3 µM]. For `OC[P+](CO)(CO)CO`, the Potency entry was “inactive”.
